# Experimental data reported in paper PMC4336329 (PLoS ONE, 2015).
# Among all 310,000 compounds or so, about 14,000 (4.5%) showed an effect of 50% or more. The effect is printed as a negative number. The sample holds strong results, similar compounds and a random draw of the others, so the mix is not that of the screen.
# Molecular target: human ether-à-go-go-related gene (hERG) potassium channel (human, UniProt Q12809)
# Assay: primary screen, population patch clamp on CHO cells stably expressing hERG; higher = less effect of the substance
# 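Also: peak tail current of the secondary pulse compared with the same well before compound.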
# Sequence of human ether-à-go-go-related gene (hERG) potassium channel (Q12809 whole entry, looked up): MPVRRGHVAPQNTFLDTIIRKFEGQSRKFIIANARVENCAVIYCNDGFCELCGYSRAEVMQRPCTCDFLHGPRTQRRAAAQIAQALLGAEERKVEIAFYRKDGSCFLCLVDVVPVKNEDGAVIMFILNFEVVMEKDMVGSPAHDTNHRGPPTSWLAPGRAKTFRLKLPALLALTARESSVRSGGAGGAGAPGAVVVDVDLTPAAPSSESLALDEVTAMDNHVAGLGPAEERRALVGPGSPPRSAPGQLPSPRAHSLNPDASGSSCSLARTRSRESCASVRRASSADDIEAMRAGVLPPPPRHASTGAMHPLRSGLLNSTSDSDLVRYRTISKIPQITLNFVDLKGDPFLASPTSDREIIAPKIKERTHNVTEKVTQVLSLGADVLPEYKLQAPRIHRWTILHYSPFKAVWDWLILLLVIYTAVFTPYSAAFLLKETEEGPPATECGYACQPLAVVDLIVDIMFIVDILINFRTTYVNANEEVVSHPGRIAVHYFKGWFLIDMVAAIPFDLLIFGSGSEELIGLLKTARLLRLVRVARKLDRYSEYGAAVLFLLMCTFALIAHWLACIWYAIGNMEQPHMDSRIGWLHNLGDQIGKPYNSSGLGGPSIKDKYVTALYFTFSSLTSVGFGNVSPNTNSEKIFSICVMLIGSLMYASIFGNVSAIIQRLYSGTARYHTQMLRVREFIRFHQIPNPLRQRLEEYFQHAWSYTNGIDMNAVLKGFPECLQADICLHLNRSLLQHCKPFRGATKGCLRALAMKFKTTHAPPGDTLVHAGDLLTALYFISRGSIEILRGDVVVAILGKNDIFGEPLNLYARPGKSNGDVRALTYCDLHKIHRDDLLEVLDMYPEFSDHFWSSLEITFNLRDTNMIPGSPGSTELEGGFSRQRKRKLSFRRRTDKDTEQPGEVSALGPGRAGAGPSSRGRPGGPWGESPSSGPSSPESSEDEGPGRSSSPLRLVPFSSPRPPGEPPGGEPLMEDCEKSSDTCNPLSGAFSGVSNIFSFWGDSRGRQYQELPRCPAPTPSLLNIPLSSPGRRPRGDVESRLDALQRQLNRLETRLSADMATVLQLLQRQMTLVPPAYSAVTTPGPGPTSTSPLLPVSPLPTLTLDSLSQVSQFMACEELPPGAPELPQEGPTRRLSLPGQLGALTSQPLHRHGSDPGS
row,SMILES,"hERG current change (%, negative = inhibition) at 10uM [%]"
1,CCn1c(=S)sc2c(=O)n(CC(=O)NCCCc3ccccc3)c(C)nc21,18.8
2,O=C(c1cccc(N2C(=O)c3ccccc3C2=O)c1)N1CCCC(C(F)(F)F)C1 (stereo not shown),-53.9
3,COc1ccc(C)cc1S(=O)(=O)NCC(c1ccco1)N1CCc2ccccc2C1 (stereo not shown),-62.8
4,CCc1nn(CCCC(=O)NCc2ccc(C)cc2)c(=O)c2cc3occc3n12,-8.1
5,O=C(NCCN1CCN(C(=O)c2c(F)cccc2F)CC1)C(=O)Nc1ccc(Cl)cc1,-32.5
6,CC1(C)CC(=O)C(C(=O)c2ccccc2)C(=O)C1Cl (stereo not shown),3.06
7,Cc1ccc2nc(N(CCN(C)C)C(=O)c3cc(Cl)sc3Cl)sc2c1.Cl,7.55
8,COc1cccc(-c2nc(C(=O)NCC3CCCO3)cc3c2[nH]c2ccccc23)c1 (stereo not shown),-26.4
9,CCOC(=O)N1CCc2c(sc3ncn(C)c(=O)c23)C1,5.05
10,Br.C1=C(c2cccc3ccccc23)N2CCN=C2S1,-34.5
11,COc1ccc(Cl)cc1S(=O)(=O)N1CCCC(C(=O)NCc2ccncc2)C1 (stereo not shown),-25.7
12,O=C(CCC(=O)N1CCOc2ccccc21)NCCCN1CCOCC1,5.91
13,COCCN(CC(=O)NCc1ccc(OC)cc1)C(=O)CCC(=O)Nc1nccs1,-8.1
14,CCCCC[C@H]1CN(CCc2ccccc2)C(=O)[C@@H]1CC(=O)NCc1ccc(OC)cc1,-61.8
15,CN(Cc1ccccc1)C(=O)CNC(=O)Cn1cnc2ccccc2c1=O,-7.88
16,O=C(CCC(=O)N1CCOc2ccccc21)NC1CCN(Cc2ccccc2)CC1,-51
17,O=C1CSc2ccc(C(=O)Nc3cccc(S(=O)(=O)Nc4ccc(Br)cc4)c3)cc2N1,15
18,Cc1ccc(C(=O)N/C(=C\c2ccc([N+](=O)[O-])cc2)C(=O)NCCc2ccccc2)cc1,-33.8
19,CCC(=O)c1ccc(OCC(O)CNCc2ccc(F)cc2)cc1 (stereo not shown),-52.2
20,Cc1cccc(C)c1OCc1cc(C(=O)N2CCN(C3CCCC3)CC2)no1,-67.9
21,Cc1ccc(NC(=O)CSc2nc(N)cc(N)n2)cc1S(=O)(=O)N1CCOCC1,7.71
22,N=c1c2c(ncn1CCN1CCOCC1)Oc1ccc3ccccc3c1C2c1ccccc1 (stereo not shown),-49.3

row,SMILES,"hERG current change (%, negative = inhibition) at 10uM [%]"
1,O=S(=O)(NCCN1CCCC1)c1ccc(Cl)cc1,10.3
2,CCOC(=O)c1c(O)c2ccccc2n(C)c1=O,27.7
3,CCN(CC)C(=O)/C(=C/c1cccc([N+](=O)[O-])c1)NC(=O)c1ccco1,-25.8
4,COc1ccc(-n2cc(CNCCc3nc(C)cc(C)n3)c(-c3ccccc3Cl)n2)cc1,-62.6
5,COc1ccc(-c2cc(C(=O)NCCCN3CCCC3=O)c3ccccc3n2)cc1,-12
6,Cc1ccc(NC(=O)CSc2nc3ccccc3c(=O)n2CCCN2CCCCC2)cc1Cl,-73.7
7,CCOc1ccc(OCC)c(NC(=O)CN2CCN(c3cc(C)ccc3C)CC2)c1.Cl,-9.35
8,CC1CC(C)CN(S(=O)(=O)c2ccc(NC(=O)C3CC(=O)N(Cc4ccccc4)C3)cc2)C1 (stereo not shown),17.3
9,CC(=O)c1cccc(NS(=O)(=O)c2ccc3c(c2)oc(=O)n3C)c1,-6.14
10,COc1ccc2cc(CN(CCc3ccccc3)Cc3nnnn3CC3CCCO3)c(=O)[nH]c2c1 (stereo not shown),-31.3
11,CCCCNCCOCCOc1ccc(C)cc1Br.O=C(O)C(=O)O,-32.1
12,COc1ccc(NS(=O)(=O)c2cccc3cccnc23)cc1OC,24.2
13,Cc1ccc(SCCNC(=O)c2ccc(CN3CCOCC3)cc2)cc1,-32.6
14,Cn1nc([N+](=O)[O-])nc1Oc1ccccc1C(=O)N1CCOCC1,17.4
15,CCc1onc(C)c1C(=O)Nc1ccc(N2CCOCC2)cc1,15
16,COc1cc(/C=C(\C#N)C(=O)Nc2ccc3ccccc3c2)c([N+](=O)[O-])cc1OC,8.14
17,CCc1ccc2nc(N(CCCN(C)C)C(=O)c3ccc(S(=O)(=O)N4CCc5ccccc5C4)cc3)sc2c1.Cl,-7.91
18,COC(=O)C1=C(C)N(CCc2ccc(OC)c(OC)c2)C(=O)C1,18.5
19,COCCNC(=O)c1onc(CSc2nc3ccccc3[nH]2)c1C(=O)NCCOC,-14.3
20,CCOC(=O)c1ccc(N2C(=O)Cc3ccccc3C2=O)cc1,20.9
21,Cc1ccc(Cn2c(SCC(=O)N/N=C/c3ccc(C)o3)nc3ccccc32)cc1,-61.1
22,COC(=O)c1ccc(OCC(O)CNC2CCCC2)cc1.Cl (stereo not shown),13.3

row,SMILES,"hERG current change (%, negative = inhibition) at 10uM [%]"
1,CCSc1ccc([C@@H]2[C@H]3C(=O)N(C)C(=O)[C@H]3[C@]3(C(=O)OC)CCCCN23)cc1OC.O=C(O)C(F)(F)F,-8.41
2,CCCCCCn1c(CN2CCN(Cc3ccccc3)CC2)nc2c1c(=O)n(C)c(=O)n2C,-71.8
3,COCCN(CC1CCCN(C2Cc3ccccc3C2)C1)C(=O)CCC(C)=O (stereo not shown),-6.4
4,COC(=O)c1ccc(N2CCN(C(=O)c3ccccc3)CC2)c(NC(C)=O)c1,-39.8
5,CC(=O)N1CCN(Cc2nc3cc(NC(=O)COc4ccccc4)ccc3n2C)CC1.Cl,0.239
6,Fc1ccc(CN2CCN(c3ccc(Cl)cc3)CC2)cc1,-13.6
7,COc1ccc(-c2cc(C(=O)Nc3ccccc3O)c3ccccc3n2)cc1,13.1
8,Cc1ccc(C(c2nnnn2Cc2cccs2)N2CCN(Cc3ccc4c(c3)OCO4)CC2)cc1 (stereo not shown),-75.3
9,O=C(Nc1ccccc1C(F)(F)F)N1CCN(c2ccc3nnc(-c4ccc(F)cc4)n3n2)CC1,-65.9
10,CCOC(=O)N1CCN(C(=O)CCc2c(C)nc3nc(C)nn3c2C)CC1,-22
11,OC(CNCCCCNCC(O)C(F)(F)F)C(F)(F)F (stereo not shown),19.8
12,CCCc1nc2c(C)cc(C)cc2c(N)c1CC,-59.2
13,COc1cccc(N2CCN(c3ccc4nnc(CCC(=O)N5CCC(C)CC5)n4n3)CC2)c1,-66.4
14,Cc1ccn(CCNC(=O)C2CCC(=O)N(Cc3ccc(Cl)cc3)C2)n1 (stereo not shown),-3.57
15,CCCn1c2ccc(F)cc2c2nnc(NN)nc21,-1.94
16,COc1ccc(N2CCc3c(C)nc4c(OC)cccc4c32)cc1,-73.5
17,O=C(Nc1ccc(Br)cc1)Nc1ccccc1Cl,19.7
18,COC(=O)Cc1c(C)c2ccc(OC3CCCCC3=O)c(C)c2oc1=O (stereo not shown),3.77
19,CCOC(=O)Cn1c(=O)c2c(nc3n2CCCCN3c2ccc(C)cc2)n(C)c1=O,-19.5
20,CCOC(=O)c1c(NC(=O)COC(=O)c2ccc([N+](=O)[O-])cc2)sc(C(=O)N(C)C)c1C,-8.65
21,Cc1cc(OCC(=O)NCCCn2ccnc2)c2c(C)c(C)c(=O)oc2c1,-63.6
22,Cc1coc2c(C)c3oc(=O)c(CCC(=O)NCCN4CCOCC4)c(C)c3cc12,-24.6

row,SMILES,"hERG current change (%, negative = inhibition) at 10uM [%]"
1,N#CCC(=O)Nc1ccc(C(=O)N2CCN(c3ccccn3)CC2)cc1,18.4
2,CCN(c1ccc(NC(=O)COC(=O)CCC(=O)c2ccc(F)cc2)cc1)C(C)C,-4.95
3,CCn1cc(C(=O)NCc2ccco2)c(=O)c2cc(S(=O)(=O)N3CCCCCC3)ccc21,-53.3
4,COC(=O)c1nnn(CC(=O)NC(=O)Nc2cccc(Cl)c2C)c1C(=O)OC,-0.536
5,CCOC(=O)C1CCN(S(=O)(=O)c2cc(C(=O)OC)n(C)c2)CC1,-8.49
6,CC1Oc2ccccc2N(CC(=O)N(Cc2ccccc2)Cc2ccccn2)C1=O (stereo not shown),0.288
7,COc1ccc(/C=N/N=C/c2ccc(OC)c(O)c2)cc1O,23.2
8,COC(=O)c1c(C)[nH]c(C)c1-c1ccccc1,-5.37
9,CCOc1cc(C(=O)OCC(=O)Nc2ccc(SC(F)F)cc2)cc(OCC)c1OCC,4.57
10,COc1cc2nc(N(CCCN(C)C)C(=O)c3ccc(S(=O)(=O)N4CCc5ccccc5C4)cc3)sc2cc1OC.Cl,-9.41
11,Cc1nnsc1C(=O)N1CCCC(N2CCN(c3ccc(F)cc3)CC2)C1 (stereo not shown),-12.3
12,Cc1cccc(OCC(=O)Nc2ccc(N3CCN(C(=O)c4ccccc4)CC3)cc2)c1C,3.45
13,CCN1CCN(C(=O)C(NS(=O)(=O)c2ccc3nc(C)sc3c2)C(C)C)CC1 (stereo not shown),0.194
14,O=C(COC(=O)c1ccccc1)Nc1cc(S(=O)(=O)N2CCCCCC2)ccc1Cl,7.5
15,O=S(=O)(NCc1ccc2c(c1)OCO2)c1cccc(S(=O)(=O)N2CCOCC2)c1,10.6
16,Cc1cccc2sc(N(CCCN(C)C)C(=O)c3sc4ccccc4c3Cl)nc12.Cl,-13.5
17,COc1ccc(N(C(=O)COc2ccccc2)C2C=CS(=O)(=O)C2)cc1 (stereo not shown),-1.57
18,CCc1ccc(NC(=O)Nn2cnnc2)cc1,23.7
19,COc1ccc(OC)c(C2(O)CSC(=Nc3cccnc3)N2Cc2ccco2)c1 (stereo not shown),-16.3
